# The list is not random: actives were taken first. Their share in the collection is about 7.4%.
# FLuc modulator = qHTS profiling assay for firefly luciferase inhibitor/activator using purifed enzyme and Km concentrations of substrates (counterscreen for miR-21 project). 360,000 tested, 6.9% active. Luciferin 4-monooxygenase (Photinus pyralis), P08659. purified FLuc, Km substrates, luminescence inhibition. Potency, µM (highest dose often 57.5 µM), for the others: at the top dose activity change, negative = inhibition, actives largely listed as inhibitors;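 also: plate controls were vehicle for no effect and reference inhibitor for full effect; nearly all actives have a fitted effect of over 55% in size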
# Target sequence (P08659 whole entry, looked up): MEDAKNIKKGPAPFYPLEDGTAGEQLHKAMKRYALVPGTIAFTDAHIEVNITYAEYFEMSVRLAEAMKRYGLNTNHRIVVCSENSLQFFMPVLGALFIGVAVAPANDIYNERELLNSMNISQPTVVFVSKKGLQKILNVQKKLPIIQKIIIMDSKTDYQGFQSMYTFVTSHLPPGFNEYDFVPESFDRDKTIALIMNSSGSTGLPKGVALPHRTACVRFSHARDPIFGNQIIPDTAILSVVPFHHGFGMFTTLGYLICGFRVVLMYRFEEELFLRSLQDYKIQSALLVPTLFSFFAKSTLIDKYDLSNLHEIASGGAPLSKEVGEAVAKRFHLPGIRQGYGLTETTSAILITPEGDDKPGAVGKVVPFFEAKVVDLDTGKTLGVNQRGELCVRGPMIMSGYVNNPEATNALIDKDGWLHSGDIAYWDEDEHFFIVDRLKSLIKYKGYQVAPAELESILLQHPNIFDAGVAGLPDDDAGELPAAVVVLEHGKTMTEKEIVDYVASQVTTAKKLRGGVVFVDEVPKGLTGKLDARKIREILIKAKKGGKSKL
#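 Purified P. pyralis luciferase, 10 nM final, with Km-level 10 uM D-luciferin and 10 uM ATP in 50 mM Tris acetate pH 7.5, 10 mM Mg acetate, 0.01% Tween-20, 0.05% BSA; 6-point qHTS titration about 60 µM downward; luminescence read.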
# SMN2 splice enh = qHTS Assay for Enhancers of SMN2 Splice Variant Expression; HEK293 SMN2-luciferase splicing reporter, luminescence, 30-36 h; Potency, µM (titrated, usually from 46.1 µM), inactives show at the highest dose activity change, positive = activation, actives largely listed as activators; 210,000 tested, 2.8% active; AID 1458, 2008; also: % of control where 0% means no effect; nearly all actives have a fitted effect of over 55% in size
#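 HEK293 cells carry an SMN2 minigene-luciferase reporter in which exon 7 inclusion puts luciferase in frame. Cells were seeded at 2000 cells/well, attached for 10-12 hours, then exposed to compounds for 30-36 hours at 37C before ONE-Glo luminescence.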
# Rab9 prom act = qHTS Assay for Rab9 Promoter Activators; Potency, µM (doses to about 9.22 µM), without a hit: at the highest dose activation, negative = inhibition, usual class: activators; AID 485297, 2010; Huh7 Rab9 promoter-luciferase reporter, luminescence, 24 h; 320,000 tested, 2.8% active; also: % of control where 0% means no effect; nearly all actives have a fitted effect of over 60% in size
#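 Cell-based reporter: Huh7 stable for Rab9 promoter-driven luciferase, plated in reduced-serum medium with 10% FBS at 1500 cells/well, compound-treated 24 h at 37 °C, luminescence read after 10 min reagent.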
# NPC1 prom act = qHTS Assay for NPC1 Promoter Activators; Huh7 NPC1 promoter luciferase reporter, 24 h; Potency, µM (highest dose often 9.22 µM), for the others: at the highest dose activation, hits mostly activators; 320,000 tested, 2.4% active; also: % of control where 0% means no effect; nearly all actives have a fitted effect of over 60% in size
#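 Stably transfected Huh7 (NPC1 promoter→luciferase), 1500 cells/well in Opti-MEM + 10% FBS, 2 h settle, then compound 24 h at 37 °C. Luminescence after 10 min with Amplite reagent.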
# ELG1 genotoxic = qHTS screen for small molecules that induce genotoxicity in human embryonic kidney (HEK293T) cells expressing luciferase-tagged ELG1; Potency, µM (doses to about 46 µM), inactives show at the highest dose activity change, positive = activation, actives largely listed as activators; HEK293T ELG1-luciferase reporter, luminescence, 16 h; 330,000 tested, 1.3% active; also: % of control where 0% means no effect; nearly all actives have a fitted effect of over 60% in size
#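 Genotoxic stress is detected as increased luminescence from luciferase-tagged ELG1 in HEK293T cells, measured with ONE-Glo after a 16 hr treatment at 37 °C.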
# * hit, by the source's call; ? = inconclusive; / = no result shown; [ ] = another dose, or the depositor's remark. Calls follow the shape of the dose curve; as a rule, active = well fitted curve in the direction sought with a large enough effect; inconclusive = small, poorly fitted or top-dose-only effect, or another doubt; inactive = no such curve, though single readings can be large; an effect the other way counts as inactive or inconclusive. Potency is read from the fitted curve at half-maximal effect.
SMILES,FLuc modulator,SMN2 splice enh,Rab9 prom act,NPC1 prom act,ELG1 genotoxic
CC(C)C(NC(=O)c1ccccc1NC(=O)c1ccccc1)C(=O)NNC(=O)c1ccncc1 (stereo not given),?,/,-0.5%,-0.6%,5.5%
N#Cc1cc2c(nc1SCc1nc3ccccc3[nH]1)CCC2,1.35µM*,8.91µM*,0.708µM*,0.316µM*,?
Cc1ccc(C)n1-c1nnc(N2CCCC(C(=O)Nc3ccc(C(C)C)cc3)C2)s1 (stereo not given),2.9%,-4.1%,/,/,/
C=C(C)C1Cc2cc3ccc(=O)oc3cc2O1 (stereo not given),13.5µM*,-11.4%[1.84 µM],?,13.8%,?
c1ccc2c3n(nc2c1)CCCO3,3.1%,/,-0.7%,0.2%,4.1%
O=C(NC(=S)Nc1ccc(NC(=O)c2cccs2)cc1)c1cc2ccccc2o1,0.2%,-6.9%,-6.3%,0.1%,?
CCC(=O)N1CCc2cc(Br)cc(S(=O)(=O)CCC(=O)NCCc3ccccc3Cl)c21,-13.0%,-3.7%,/,/,/
CCCCOc1ccc(CNC(=O)Cc2ccc(NC(=O)N3CCCCc4ccccc43)cc2)cc1,-15.5%,/,/,/,/
COc1ccc(-c2ccc(-c3noc(-c4cccc(OC)c4)n3)c(OC)n2)cc1,7.57µM*,-45.8%,9.7%,-2.2%,2.5%
O=C(/C=C\c1ccco1)NC(=S)Nc1ccccc1O,?,/,3.16µM*,?,7.4%
O=C(NC(=S)Nc1ccc2c(c1)OCCO2)c1ccccc1,1.2µM*,7.08µM*,0.891µM*,0.631µM*,?
CCOC(=O)C1CCN(C(=O)c2nn(-c3ccc(OC)cc3)c(=O)c3c2c2ccccc2n3C)CC1,1.6%,-3.1%,/,/,/
CN(C)C=Nc1ccc(Cl)c(Cl)c1,-13.1%,/,-4.9%,-2.2%,1.9%
Cc1nn(C)cc1C(C)NC(=O)c1cc(COc2c(F)cccc2F)on1 (stereo not given),5.2%,/,-2.3%,-6.7%,2.6%
Cc1ccc(-c2nnc(Nc3ccc(Br)cc3)c3ccccc23)cc1S(=O)(=O)N1CCN(C)CC1,-11.3%,/,/,/,/
Oc1c(Br)cc(Cl)cc1C=Nc1ccc(N2CCOCC2)cc1,16.9µM*,/,-5.8%,0.3%,-4.5%
Clc1ccccc1-c1ncc(-c2ccccc2)o1,1.35µM*,/,2.82µM*,2.51µM*,4.61µM*
CC(=O)Nc1nnc2n1CCS2,-2.5%,/,/,/,/
CC1CCCO1 (stereo not given),/,2.4%,/,/,/
CCC(COC)NC(=O)CCc1nnc(Cc2cccc(C(F)(F)F)c2)o1 (stereo not given),?,/,25.0%,1.5%,13.9%
COc1ccc(CNC(=O)CN(C)c2nn3c(=O)cc(C)nc3s2)cc1,1.4%,-0.6%,/,/,/
O=C(OCc1nc2ccccc2s1)C1CCN(S(=O)(=O)c2cccs2)CC1,13.5µM*,22.1%,15.1%,1.1%,11.2µM*
CC(=O)c1cccc(NC(=O)c2c(C)nn(-c3ccc(F)cc3)c2-n2cccc2)c1,-4.0%,/,/,/,/
Cc1cc(S(=O)(=O)Nc2cc3c(cc2NCc2ccccc2)n(C)c(=O)n3C)ccc1F,23.9µM*,10µM*,/,/,/
O=C(c1ccc(-c2ccc(Cl)cc2Cl)o1)N1CCOCC1,8.49µM*,22.4µM*,3.16µM*,3.16µM*,?
SMILES,FLuc modulator,SMN2 splice enh,Rab9 prom act,NPC1 prom act,ELG1 genotoxic
COc1cc2c(cc1OC)-c1cc(Nc3ccc4c(c3)OCCO4)nc(=O)n1CC2,15.1µM*,-0.1%,-9.5%,-0.9%,?
CCCCC(=O)Nc1ccc2c(c1)nc1n2CCSC1,23.9µM*,?,3.55µM*,3.55µM*,7.31µM*
COc1cc2c(cc1OC)C(COc1ccc3c(C)cc(=O)oc3c1)N(C(=O)c1ccccc1C)CC2 (stereo not given),-0.9%,2.8%,/,/,/
C/C(=N/OC(=O)c1ccccc1)c1oc(C)nc1C,12µM*,/,1.4%,1.4%,2.3%
Cc1c(C(=O)N2CCC(C)CC2)c(S(=O)(=O)N2CCN(c3cccc(Cl)c3)CC2)c(C)n1C,-3.0%,/,/,/,/
COc1ccc(-c2nc3cc(NC(=O)COc4ccccc4C)ccc3o2)cc1,-13.4%,/,/,/,/
COc1cccc(NC(=O)CC(=O)c2ccc([N+](=O)[O-])cc2)c1,2.13µM*,/,2.8%[1.84 µM],?,7.7%
O=C(OCC(=O)c1ccc[nH]1)C1=COCCO1,-12.9%,/,1.1%,-1.8%,3.7%
Brc1ccc(CNc2ccc3ncccc3c2)cc1,10.7µM*,/,27.4%,?,?
Cc1cccc(CNC(=O)Cc2csc3ccccc23)c1,?,-3.0%,/,/,/
COc1cccc(/C=N/NC(=O)C(=O)N2CCCC2)c1OC,-12.1%,-0.5%,2.7%,-1.1%,-0.5%
CCCCNc1nc(C)nc2c1nc(C)n2CCC,/,-6.6%,/,/,/
O=C(NCCc1nc2ccccc2[nH]1)c1cccc(Br)c1,6.1%,-12.0%,-3.9%,0.2%,0.2%
CCn1c(C)cc(/C=C2/SC(=O)N(CC(=O)N3CCCC3)C2=O)c1C,21.3µM*,/,11.1%,7.7%,-9.4%
Cc1ccc(-c2ccc(NC(=O)C3C4C=CC(C4)C3C(=O)O)cc2)o1 (stereo not given),15.1µM*,-28.5%,3.16µM*,3.55µM*,14.9%
O=C(NCCc1ccccc1)C(=O)NC1CCCCC1,-1.0%[2.3 µM],57.9%,3.16µM*,3.55µM*,10.5%
O=C(c1ccc2c(c1)OCO2)N1CCc2ccccc2C1,21.3µM*,?,24.3%,?,?
COCCOCCn1c(/C=C/c2ccccc2)nc2ccccc21,1.69µM*,12.6µM*,1.41µM*,1.41µM*,?
O=[N+]([O-])c1cccc(N=Cc2sc3ccccc3c2O)c1,?,9.1%,?,26.0%,?
CCOC(=O)c1c(S(=O)(=O)N2CCCC(C(=O)Nc3ccc(OCC)cc3)C2)c(C)n(C)c1C (stereo not given),-3.3%,/,/,/,/
O=C(NCCc1ccccc1)c1ccc(Br)o1,?,27.9%,3.98µM*,?,?
CC(C)(C)C(=O)c1sc(Nc2ccccc2)nc1N,5.36µM*,11.2µM*,2µM*,2µM*,1.3µM*
CC(C)n1c(/N=C/c2c[nH]c3ccccc23)nc2ccccc21,2.69µM*,-10.4%,-1.5%,-3.1%,1.6%
COc1cccc(OC)c1C(=O)NC(=S)Nc1ccc2c(c1)OCCO2,21.3µM*,-5.1%,1.1%,-3.7%,?
COc1ccc(/C=N/OC(=O)Nc2ccccc2OC)cc1,8.49µM*,15.8µM*,?,0.8%,?
CC1(C)CC(=O)C(N=Nc2cccnc2)=C(O)C1,5.6%,/,-1.8%,0.4%,3.1%
COc1cccc2cc(C(=O)Nc3cccc(C)n3)c(=O)oc12,0.213µM*,-8.3%,?,22.4%,2.31µM*
COc1ccccc1NC(=O)CCn1nc(-c2ccccc2OC)c2c(C)cc(C)nc21,-15.9%,-11.8%,/,/,/
COc1ccc(-c2nc(C#N)c(NCCc3ccccc3)o2)cc1,?,?,?,18.5%,10.8%
